The values that follow come from PubChem BioAssay (EPA / NIEHS).

Records with an inconclusive call do not appear. Calls of active or inactive are those of the source. How the source made its calls: active means hit-call score of the fitted dose curve at least 0.9, where 1 is the maximum; inconclusive means response in the unintended direction; inactive means score below 0.9.

The nature of the assay: Tanguay_ZF_120hpf_SOMI_legacy: (Legacy) Oregon State University Tanguay Lab 120 Hour Post-fertilization zebrafish Assay for Somite Malformation (AID 2283647). The method, then:
Tanguay_ZF_120hpf_legacy is a whole embryo, multiplexed endpoint assay using zebrafish larvae exposed for 120 hours post fertilization on a 96-well plate.Tanguay_ZF_120hpf_SOMI_legacy is one of one assay component(s) measured or calculated from the Tanguay_ZF_120hpf_legacy assay. It is designed to make measurements of zebrafish development as detected with brightfield microscopy of developing zebrafish embryos.Data from the assay component Tanguay_ZF_120hpf_SOMI_legacy was analyzed into 1 assay endpoints. This assay endpoint, Tanguay_ZF_120hpf_SOMI_legacy, was analyzed in the positive analysis fitting direction relative to DMSO as the negative control and baseline of activity. Using a type of morphology reporter, gain-of-signal activity can be used to understand changes in developmentals as they relate to the whole embryo. To generalize the intended target to other relatable targets, this assay endpoint is annotated to the zebrafish development intended target family, where the subfamily is somitogenesis.
Zebrafish husbandry: Tropical 5D wild-type adult zebrafish were housed in at an approximate density of 1000 per 100 gallon tank at the Sinnhuber Aquatic Research Laboratory, Oregon State University, Corvallis, OR. Each tank was kept at standard laboratory conditions of 28C on a 14-h light/10-h dark photoperiod in fish water consisting of reverse osmosis water supplemented with a commercially available salt (Instant Ocean). Spawning funnels were placed into the tanks the night prior, and embryos were collected and staged. To increase bioavailability, the chorion was enzymatically removed using pronase (63.6mg/ml, >/= 3.5U/mg, Sigma-Aldrich: P5147) at 4 hours post fertilization (hpf) using a custom automated dechorionator.Chemical exposures: Six hpf dechorionated embryos were placed 1 embryo per well in a 96-well plate prefilled with 90 ul of EM using automated embryo placement systems (AEPS). Ten microliters of each row of dilution plate 2 was added to 2 exposure plates. The final DMSO concentration used was 0.64% (vol/vol). Thirty-two embryos were also exposed to 5uM trimethyltin chloride (positive control). Plates were sealed to prevent evaporation and foil covered to reduce light exposure and kept in a 28C incubator. Embryos were statically exposed until 120 hpf. At 24 hpf, embryos were assessed for photomotor response using a custom photomotor response analysis tool (PRAT) and for developmental toxicity endpoints (MO24: mortality at 24 hpf, DP: developmental progression, SM: spontaneous movement, and NC: notochord distortion). At 120 hpf, locomotor activity was measured using Viewpoint Zebralab and assessed for 18 endpoints. Zebrafish acquisition and analysis program (ZAAP), a custom program designed to inventory, acquire, and manage zebrafish data, was used to collect developmental endpoints as either present or absent (i.e., binary responses were recorded). If mortality occurred for an embryo (at either 24 or 120 hpf), the non-mortality endpoints were not measured.
Regarding `CC(=O)OCCOCCOCCOC(C)=O`, the compound was called inactive.

Regarding `O=[N+]([O-])C(CO)(CO)CO`, the compound was classed as inactive.

`C[Si]1(C)O[Si](C)(C)O[Si](C)(C)O[Si](C)(C)O1`: the outcome was inactive. As for `CCc1c(C(=O)NN2CCCCC2)nn(-c2ccc(Cl)cc2Cl)c1-c1ccc(Br)cc1`, the compound was called inactive. Consider `Cc1cccc([N+](=O)[O-])c1C`, for which the outcome was inactive. For the compound `CCCCc1ccc2c(n1)[C@@H](c1ccc(OC)cc1C[C@H](C)C(=O)O)[C@H](C(=O)O)[C@H]2c1ccc2c(c1)OCO2`, the call was inactive. Consider `CC(C)c1ccc(C(=O)N=C(N)N)cc1S(C)(=O)=O`, for which the outcome was inactive. For `O=c1c(O)c(-c2ccc(O)c(O)c2)oc2cc(O)cc(O)c12`, the compound was classed as inactive.

For the compound `O=C(OCCCCCOC(=O)c1ccccc1)c1ccccc1`, the outcome was inactive. In the case of `Cc1ccc2ncccc2c1`, the compound was classed as inactive. For `FC(F)(F)C(F)(F)C(F)(F)C(F)(F)C(F)(F)C(F)(F)CCI` the value was “inactive”; for `CNC(=O)[C@H]1O[C@@H](n2cnc3c(NCc4cc(Cl)ccc4OCc4cc(C)no4)ncnc32)[C@H](O)[C@@H]1N`, “inactive”.

`CCCCCCOCCO`: the compound was called inactive. Turning to `C1CCC(SSC2CCCCC2)CC1`, the compound was classed as inactive. Turning to `Cc1cc(NC(=O)C(=O)O)cc(C)c1Oc1ccc(O)c2c1CCC2`, the compound was classed as inactive. Take `CCOc1ccc2c(c1)C(C)=CC(C)(C)N2`: the compound was classed as inactive. For `CCCCCCCC=O` the value was “inactive”; for `CC1=C(/C=C/C(C)=C/C=C/C(C)=C/CO)C(C)(C)CCC1`, “inactive”. Turning to `CCNc1cccc(C)c1`, the result was inactive. For the compound `CC(=O)OC/C=C(\C)CCC=C(C)C`, the compound was classed as inactive. For the compound `CCCCCCCCCCCCCCCC`, the compound was called inactive. As for `Cc1ccc(N(C)C)cc1`, the compound was classed as inactive. In the case of `COc1cc(C=O)ccc1O`, the outcome was inactive.

For the compound `CN1CCCC1=O`, the call was inactive. Consider `CC(=O)C(C)=CC1C(C)=CCCC1(C)C` (stereo not given), for which the result was inactive. Consider `CCCCCCCCCCCCCO`, for which the result was inactive. With `Cc1cccc(Nc2cc(Cl)nc(SCC(=O)O)n2)c1C`, the outcome was inactive.

For the compound `CC(C)(C)c1cc(O)c(C(C)(C)C)cc1O`, the result was inactive.

As to `COc1cc(-c2nc(NC(=O)c3cc4cc(C)cc(C)c4n3CC(=O)O)sc2CCC2CCCCC2)c(OC)cc1Cl`, the compound was classed as inactive.

Turning to `CCCc1cc(=O)[nH]c(=S)[nH]1`, the result was inactive. With `Nc1ccc(S(=O)(=O)c2ccc(N)cc2)cc1`, the compound was classed as inactive. Consider `Nc1ccccc1N`, for which the call was inactive. For the compound `OC[C@@H](O)[C@@H](O)[C@H](O)[C@H](O)CO`, the compound was classed as inactive.

As for `COc1ccc(S(=O)(=O)N2C(=O)[C@@](c3ccccc3OC)(N3C[C@H](O)C[C@H]3C(=O)N(C)C)c3cc(Cl)ccc32)c(OC)c1`, the compound was classed as inactive. The value for `Cc1ccc(C)c(O)c1C` was “inactive”.

For `Nc1ccc2c(c1)C(=O)c1ccccc1C2=O`, the outcome was inactive. As for `CC1(C)CC(N=C=O)CC(C)(CN=C=O)C1` (stereo not given), the compound was classed as inactive. For the compound `COc1cc(S(=O)(=O)O)c(C)cc1N=Nc1c(O)ccc2cc(S(=O)(=O)O)ccc12`, the outcome was inactive. As to `O=C(O)Cc1ccccc1Nc1c(Cl)cccc1Cl`, the compound was called inactive. The value for `CCCCCC(=O)O` was “inactive”.
